Giardia killer: Small Molecules that selectively kill Giardia lamblia: qHTS; Giardia lamblia trophozoite viability; activity change, % at 7.66 µM, hits read low; hit rate 0.15% among 340,000; AID 540267, 2011; in the data active means activity change below about -80%; inconclusive means between about -30% and that limit;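 further: parasites exposed to compound for two days anaerobically before the ATP read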
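Viability, read as ATP luminescence: trophozoites at 100 cells/well, compound added, 48 hrs anaerobic at 37 deg C, then 15-30 min room-temperature development before reading.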
TDP1 cell CPT: qHTS for Inhibitors of human tyrosyl-DNA phosphodiesterase 1 (TDP1): qHTS in cells in presence of CPT. Potency, µM (doses to about 46.2 µM), inactives show at the highest dose activity change, negative = growth inhibition, hits mostly inhibitors. hit rate 12% among 420,000. chicken DT40 Tdp1-/-;hTDP1 cells + 20 nM CPT, ATP luminescence, 48 h. AID 686979, 2013; further: potency means the concentration at half of the fitted maximal effect; nearly all actives have a fitted effect of over 55% in size
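Cell growth measured by CellTiter-Glo luminescence after a minimum 48 h, 37 C compound exposure with 20 nM CPT in Tdp1-knockout DT40 cells stably expressing hTDP1, seeded 400/well; qHTS titration format.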
ELG1 repair inh: qHTS screen for small molecules that inhibit ELG1-dependent DNA repair in human embryonic kidney (HEK293T) cells expressing luciferase-tagged ELG1. Potency, µM (top dose mostly 46.1 µM), for the others: top-dose activity change, negative = inhibition, hits mostly inhibitors. HEK293T ELG1-luciferase reporter, luminescence, 16 h; DNA damage induced by 5-fluorouridine. hit rate 2.3% among 330,000; further: potency means the concentration at half of the fitted maximal effect; nearly all actives have a fitted effect of over 55% in size
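Overnight (16 hr) co-exposure of 2,000 cells/well to 5-fluorouridine and compound at 37 °C preceded detection. Luciferase was quantified via ONE-Glo luminescence; loss of signal denotes inhibition.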
DT40 TDP1 no CPT: qHTS for Inhibitors of human tyrosyl-DNA phosphodiesterase 1 (TDP1): qHTS in cells in absence of CPT | DT40 Tdp1-/- hTDP1 cells, no CPT, ATP luminescence, 48 h | Potency, µM (doses to about 46.2 µM), without a hit: top-dose activity change, negative = growth inhibition, most hits filed as inhibitors | hit rate 15% among 420,000; further: potency means the concentration at half of the fitted maximal effect; nearly all actives have a fitted effect of over 55% in size
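Seeded 400 DT40-hTDP1 cells/well (vehicle DMSO, no 20 nM CPT); pinned compounds; ≥48 hr at 37 °C; CellTiter-Glo luminescence as viability measure.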
TDP1 block: qHTS Assay for Inhibitors of Tyrosyl-DNA Phosphodiesterase (TDP1) | Tyrosyl-DNA phosphodiesterase 1 (Homo sapiens), Q9NUW8 | recombinant TDP1, AlphaScreen DNA substrate cleavage | Potency, µM (highest dose often 130 µM), without a hit: at the highest dose activity change, negative = inhibition, most hits filed as inhibitors | hit rate 0.28% among 350,000 | AID 485290, 2010; further: potency means the concentration at half of the fitted maximal effect; nearly all actives have a fitted effect of over 40% in size
Target sequence (Q9NUW8 whole entry, looked up): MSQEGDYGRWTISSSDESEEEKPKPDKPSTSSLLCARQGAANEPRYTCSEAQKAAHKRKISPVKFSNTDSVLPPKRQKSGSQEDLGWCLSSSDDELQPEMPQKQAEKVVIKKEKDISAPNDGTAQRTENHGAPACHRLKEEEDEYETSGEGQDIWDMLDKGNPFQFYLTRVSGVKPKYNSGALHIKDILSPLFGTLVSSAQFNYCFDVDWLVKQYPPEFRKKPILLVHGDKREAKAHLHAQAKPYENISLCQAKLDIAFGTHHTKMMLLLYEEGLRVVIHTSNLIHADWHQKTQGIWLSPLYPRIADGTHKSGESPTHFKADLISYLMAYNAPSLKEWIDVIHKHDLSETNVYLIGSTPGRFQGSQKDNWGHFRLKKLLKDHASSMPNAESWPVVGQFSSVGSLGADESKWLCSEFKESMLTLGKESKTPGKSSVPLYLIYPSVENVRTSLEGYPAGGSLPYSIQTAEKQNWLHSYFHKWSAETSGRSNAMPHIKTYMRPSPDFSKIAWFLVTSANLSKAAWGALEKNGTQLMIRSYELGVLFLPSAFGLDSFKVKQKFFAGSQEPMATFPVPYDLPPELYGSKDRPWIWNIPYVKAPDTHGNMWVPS
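Steps: enzyme plus compound, 15 min RT; add biotin/phosphotyrosine-FITC oligonucleotide (15 nM final), react 5 min; add donor/acceptor beads (10 ug/ml final), 10 min; read AlphaScreen. Tdp1 at 1 nM final.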
IL-1B inflam inh: qHTS for Inhibitors of Inflammasome Signaling: IL-1-beta AlphaLISA Primary Screen; THP-1 LPS/ATP IL-1B secretion, AlphaLISA, 16 h; hits give low values; activity change, % at 57.5 µM; AID 743279, 2014; hit rate 4.7% among 360,000; in the data active means activity change below about -50%; inconclusive means mostly about -30% to -49%
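Secreted IL-1B measured by AlphaLISA bead assay after 16 h compound exposure of THP-1 cells; compounds (final up to 57.5 uM) added 1 h before LPS (250 ng/mL) and ATP (1.25 mM) stimulation; lower signal means less secretion.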
* hit, by the source's call; ? = inconclusive; . = not tested or not shown; [ ] = another dose, or the depositor's remark. The list is not random: actives were taken first. Their share in the collection is about 19%. Unless noted, the call rests on the fitted dose curve; in most records, active means well fitted curve in the direction sought with a large enough effect; inconclusive means small, poorly fitted or top-dose-only effect, or another doubt; inactive means no such curve, though single readings can be large; an effect the other way counts as inactive or inconclusive. On the % scale 0 is the no-effect control and ±100 the full control effect.

SMILES	Giardia killer	TDP1 cell CPT	ELG1 repair inh	DT40 TDP1 no CPT	TDP1 block	IL-1B inflam inh
COc1ccc(-c2noc(CSc3nnc(-c4ccncc4)n3-c3ccc(OC)cc3)n2)cc1	.	23µM*	.	?	10%	.
O=C(Nc1ccc(N2CCN(C(=O)c3ccco3)CC2)cc1)c1ccccc1Br	-15	?	-16%	?	3%	-62*
CC1CCN(S(=O)(=O)c2ccc3c(ccn3CCC(=O)N3CCCCC3)c2)CC1	-10	?	1%	6.5µM*	5%	-7
CC1(OC(=O)CCc2ccccc2)C(=O)C=C2C=C(c3ccc(C#N)cc3)N(Cc3ccco3)C=C2C1=O (stereo not given)	-10	?	-2%	?	-9%[21 µM]	15
Nc1nc(Nc2ccc(Cl)cc2)nc2ccccc12	?	7.3µM*	?	5.8µM*	0%	-119*
CC(=O)N1CCCc2cc(S(=O)(=O)N3CCCC(C(=O)Nc4ccccc4C)C3)ccc21 (stereo not given)	-7	?	-1%	-10%	4%	14
CCOc1ccc(OCC)c(NC(=O)CN2CCC(NC(=O)c3cccc(F)c3)CC2)c1	-2	23µM*	0%	16µM*	6%	-12
N#Cc1ccc(C(=O)Nc2nc3ccccc3[nH]2)cc1	-8	4%	?	?	-10%	-19
COc1cccc(CN(C)C(=O)c2cccc(OCc3ccccc3)c2)c1	-18	-13%	-3%	-18%	0%	-15
COc1ccc(NS(=O)(=O)c2ccc(-c3coc(C)n3)cc2)c(OC)c1	-21	23µM*	?	-29%	5%	16
COC(=O)C1=CN(c2cccc(OCc3ccccc3)c2)C(N)=C(C#N)C1c1ccc(-c2ccccc2)cc1 (stereo not given)	.	-10%	.	-23%	.	-4
CCOC(=O)c1c(C)cc(C)[nH]c1=O	6	-4%	-15%	0%	0%	11
O=C(Nc1ccccc1)N1CCC2(CC1)CCN(C(=O)c1cnccn1)CC2	.	9%	.	-13%	.	.
CCn1cnc2c1c(=O)n(CC(=O)Nc1ccc(C(N)=O)cc1)c(=O)n2Cc1ccccc1	23	-3%	6.5µM*	-13%	.	0
Cc1cccc(-c2nc(CSCC(=O)N3CCN(c4ccccn4)CC3)c(C)o2)c1	0	21µM*	?	?	3%	-59*
Cc1ccc(SCc2cc(=O)[nH]c(Nc3nc(C)c4ccccc4n3)n2)cc1	15	12µM*	-6%	?	5%	-7
CC(C)(C)OC(=O)C[C@H]1C/C=C\C[C@H](CC(=O)N(CCO)Cc2ccccc2)C(=O)NC[C@H](c2ccccc2)OC1=O	0	16µM*	0%	?	-2%	-21
CCCCCCCCN1C(=O)[C@H](CC(=O)NCCCC)C[C@@]2(C(=O)OC)CC(C)(C)CC=C12	.	10µM*	.	12µM*	.	15
NCc1csc(Nc2ccc(C(=O)c3ccccc3)cc2)n1	.	0.92µM*	.	1µM*	.	-9
C[C@]12C=CC(=O)C=C1CCC1C2C(=O)C[C@]2(C)C1CC[C@]2(O)C(=O)CO (stereo not given in full)	.	1%	.	-19%	3%	.
CCN(CC)Cc1c(O)c(Cl)cc2c(C)cc(=O)oc12	-6	13%	13%	-4%	13µM*	12
O=C(CCc1ccc(Oc2cc([N+](=O)[O-])cc([N+](=O)[O-])c2)cc1)Nc1cccc(Cl)c1	4	?	-20%	?	-1%	?
COc1ccc(C2=NOC(Cn3nc(C(=O)NCc4ccco4)cc3-c3ccccc3)C2)cc1 (stereo not given)	11	?	?	16µM*	3%	-27
O=C(NCc1ccco1)C1CCN(c2nc3ccccc3n2Cc2ccccc2F)CC1	2	16µM*	?	?	0%	?
CN(C)c1ccc(C=O)cc1Cl	.	2%	.	-10%	.	.
SMILES	Giardia killer	TDP1 cell CPT	ELG1 repair inh	DT40 TDP1 no CPT	TDP1 block	IL-1B inflam inh
O=C(O)c1ccc(N/N=C/c2cn(Cc3ccc(F)cc3)c3ccccc23)cc1	1	?	?	?	5%	29
CC(C(=O)NCc1cccnc1)c1ccc([N+](=O)[O-])cc1 (stereo not given)	-11	-8%	4%	-6%	4%	13
CCc1ccccc1NCC(=O)Nc1ccccc1C(=O)OC	-12	?	-4%	?	5%	6
CCC1Nc2ncnc(N3CCN(c4ccccc4)CC3)c2N(Cc2ccc(Br)cc2)C1=O (stereo not given)	-16	21µM*	-3%	?	.	?
CCC(C)c1ccc(NC(=S)NCc2ccccc2OC)cc1 (stereo not given)	-11	?	?	23µM*	-7%	22
Cc1ccc(-c2nc3cccc(C)n3c2Nc2ccc(F)cc2)o1	-11	?	.	10µM*	8%	.
Oc1c(C(Nc2ccccn2)c2cccnc2)cc(Cl)c2cccnc12 (stereo not given)	9	4.6µM*	-12%	5.2µM*	11%	44
CC1OC(OCC2OC(Oc3cc(O)c4c(c3)OC(c3ccc(O)cc3)CC4=O)C(O)C(O)C2O)C(O)C(O)C1O (stereo not given)	.	.	.	.	4%	.
C=Cc1ccc(CSc2nnc(C)n3c2cc2occc23)cc1	.	?	.	?	3%	.
CCc1ccc(NC(=O)C2CCN(S(=O)(=O)c3ccc4c(c3)CC(C)N4C(C)=O)CC2)cc1 (stereo not given)	4	16µM*	7.3µM*	10µM*	.	23
C(=C\c1c[nH]c2ccccc12)/c1ccnc2ccccc12	.	?	.	20µM*	.	.
C/C=C/c1ccc(OCCCCNCc2ccco2)c(OC)c1	7	26µM*	-2%	?	-5%	-58*
COc1ccccc1CNc1ncncc1-c1ccccc1C(F)(F)F	.	-4%	.	-17%	.	.
CCc1ccc(C2=NN(CCC(=O)NC(C)CCc3ccccc3)C(=O)CC2)cc1 (stereo not given)	-4	?	-29%	?	3%	-52*
COC(=O)C1CCN(C(=O)Cc2c(OC)ccc3cc(Br)ccc23)CC1	3	18µM*	?	?	-11%	33
COCc1ccc(CN2CCOc3ccc(C4=CCCCC4)cc3C2)o1	.	3%[9.04 µM]	.	?	.	.

Compound activity as filed in PubChem BioAssay.
